The record followed here is PubChem BioAssay.

Usually AC50 stands for the concentration at which the activity in the assay is half-maximal. By inhibition is commonly meant the drop in the measured response relative to a control, in per cent.

Each structure is given as a SMILES string. “And” between values parts separate entries of the source, which are not always exact repeats. Equal values may be shown once. Inconclusive results are not listed. A structure can be active in one record and inactive in another. The source made the active and inactive calls. Cut-off read from the data, not from the text of the source, unless noted: active = inhibition above about 80%; inactive = the rest.

Experiment [1] is described as follows: chitosan synthesis blockers in C. neoformans – flow cytometry, Cibacron Brilliant Red staining (AID 1347148; call rule not given here;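 note: compound exposure lasted three days at 37 degrees C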). The settings on record: Cryptococcus neoformans chitosan, stronger effect = lower value; at 10 µM unless noted. (In general: In flow cytometry, cells or beads pass a laser one at a time.)
Experiment [2] in a line: viability loss in pontine glioma line – cell-based, JHH-DIPG-1, MIPE4.0, CellTiter-Glo, qHTS, dose response (AID 1347062; cut-off not given, nearly all actives have AC50 up to about 27 µM;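 for AC50: cells exposed to compound for two days before readout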). The settings on record: JHH-DIPG-1 viability, CellTiter-Glo ATP luminescence. (In general: ATP-based viability assays read luminescence as a measure of living cells.)
The nature of experiment [3]: growth inhibition, single agent or in combination, cell-based, chromothripsis tumors, cisplatin or BGB combos (AID 1671449).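 Note: cells exposed for 96 hours; 0% = vehicle DMSO and 100% = killing by high DMSO.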 The settings on record: LFS_MB_P medulloblastoma cells.
Experiment [4] in a line: growth inhibition, single agent and combos, cell-based, chromothripsis tumors, cisplatin or BGB combos (AID 1671450).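 Note: cells exposed to compound for four days; 0% = vehicle DMSO and 100% = cell killing by high DMSO.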 Conditions: HDN33 neuroblastoma cells, stronger effect = higher value.
Experiment [5] in a line: growth inhibition, single agents and combos, LFS_MB_1R, cell-based, cisplatin or BGB combos, synergistic combos for chromothripsis tumors (AID 1671452).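 Note: cells exposed for 96 hours before readout.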 Conditions: LFS_MB_1R medulloblastoma cells, stronger effect = higher value.
Experiment [6] can be described thus: growth inhibition, single agents and combos, HTB85, cell-based, BGB or cisplatin IC20 combos, synergistic combos for chromothripsis tumors (AID 1671453).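 Note: cells exposed for 96 hours before readout; 0% = vehicle DMSO and 100% = high DMSO killing control.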 Conditions: HTB85 osteosarcoma cells, drug combinations, stronger effect = higher value.
Experiment [7] in a line: growth inhibition, single agents and combos, CRL2098, cell-based, BGB or cisplatin IC20 combos, synergistic combos for chromothripsis tumors (AID 1671454).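 Note: cells exposed for 96 h before readout; 0% = vehicle DMSO and 100% = killing by high DMSO.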 Conditions: CRL2098 osteosarcoma cells, drug combinations, stronger effect = higher value.
Experiment [8] can be described thus: growth inhibition, single agents and combos, HD-MB03, cell-based, BGB or cisplatin IC20 combos, synergistic combos for chromothripsis tumors (AID 1671455; in the data active = inhibition above about 83%;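 note: 0% = vehicle DMSO and 100% = high DMSO as cytotoxic control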). Conditions: HD-MB03 medulloblastoma cells, stronger effect = higher value.
Experiment [9] in a line: growth inhibition, MDA-MB-436, cell-based, BGB or cisplatin combos, synergistic combos for chromothripsis tumors (AID 1671458; call rule not given here;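 note: cells exposed for 96 hours; 0% = vehicle DMSO and 100% = killing by high DMSO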). Conditions: MDA-MB-436 breast carcinoma growth inhibition, drug combinations, stronger effect = higher value.
Experiment [10] can be described thus: BT084 cell growth, single and combined drugs, ICGC_MB145, cisplatin and BGB IC40 combos (AID 1671461).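 Note: cells exposed to drugs for 96 hours; 0% = vehicle DMSO and 100% = high DMSO full killing control.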 The settings on record: BT084 medulloblastoma cells, drug combinations, stronger effect = higher value.
The nature of experiment [11]: RCMB18 cell growth, single agent and combined, cisplatin and BGB IC40 combos (AID 1671462).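 Note: cells exposed to compound for four days.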 The settings on record: RCMB18 medulloblastoma cells, stronger effect = higher value.
A short description of experiment [12]: CRL1545 cell growth, single agent and combined, cisplatin and BGB IC20 combos (AID 1671464).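 Note: cells exposed to compound for 96 hours before readout; 0% = vehicle DMSO and 100% = high DMSO killing control.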 The settings on record: CRL1545 osteosarcoma cells, stronger effect = higher value.
The nature of experiment [13]: compounds altering viability of human ES cells (AID 493140; call rule not given here;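 note: cells exposed to compounds for four days before counting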). The settings on record: human embryonic stem cell survival screen; stronger effect = higher value.
Where [14] appears, read: at 0.5 µM, stronger effect = higher value.
Setting [15] is: measured here: combination with BGB IC20, at 0.005 µM.
Setting [16] is: measured here: combination with BGB IC40, at 0.005 µM.
[17] abbreviates: measured here: combination with BGB IC40, at 0.05 µM.
[18] abbreviates: measured here: combination with cisplatin, at 0.5 µM, stronger effect = higher value.
Where [19] appears, read: measured here: combination with cisplatin, at 5 µM, stronger effect = higher value.
Where [20] appears, read: measured here: with BGB IC20 combination, at 0.5 µM.
Where [21] appears, read: measured here: with cisplatin IC20 combination, at 0.5 µM.
Where [22] appears, read: measured here: combination with cisplatin, at 0.5 µM.
[23] abbreviates: measured here: combination with cisplatin, at 5 µM.
Where [24] appears, read: measured here: with BGB IC20, at 0.5 µM.
[25] abbreviates: measured here: with BGB IC20, at 5 µM.
[26] abbreviates: measured here: with cisplatin IC20, at 0.5 µM.
Where [27] appears, read: measured here: with cisplatin IC20, at 5 µM.
Setting [28] is: measured here: combination with BGB at IC20, at 0.5 µM.
Setting [29] is: measured here: combination with cisplatin at IC20, at 0.5 µM.
[30] abbreviates: measured here: combo with BGB at IC20, at 0.5 µM.
Where [31] appears, read: measured here: combo with cisplatin at IC20, at 0.5 µM.
The mark [32] stands for this setting: measured here: BGB combination, at 0.5 µM.
Setting [33] is: measured here: BGB combination, at 5 µM.
The mark [34] stands for this setting: measured here: cisplatin combination, at 0.5 µM.
Where [35] appears, read: measured here: cisplatin combination, at 5 µM.
The mark [36] stands for this setting: cisplatin combination, at 0.5 µM.
Setting [37] is: measured here: BGB IC40 combination 0.05 uM, at 0.05 µM.
The mark [38] stands for this setting: measured here: BGB IC40 combination, at 0.05 µM.

For the compound `CC(C)NC[C@H](O)COc1cccc2ccccc12`, in experiment [1], the fold fluorescence is 1.64 [at 192.8 µM] (inactive).
In the case of `CN1C(C(=O)Nc2ccccn2)=C(O)c2sc(Cl)cc2S1(=O)=O`, in experiment [2], the result was inactive.
As to `CC(C)=CCC/C(C)=C/CC/C(C)=C/CC/C(C)=C/CC/C(C)=C/CC/C(C)=C/CC/C(C)=C/CC/C(C)=C/CC/C(C)=C/CO`, the outcome in [2] was inactive.
On the same count and under the same terms, under `CC(C)C(C)/C=C/C(C)C1CCC2C3=CC=C4CC(O)CCC4(C)C3CCC21C` (stereo unspecified) stands “inactive”.
Turning to `OC[C@@H](O)[C@@H](O)[C@H](O)[C@@H](O)CO`, the call in experiment [2] was inactive.
Turning to `CC[C@@]1(O)C(=O)OCc2c1cc1n(c2=O)Cc2cc3cc(O)ccc3nc2-1`, in [2], the AC50 was 1870 nM (active). Further, the fold fluorescence in experiment [1] was 7.95 [at 137.2 µM] (inactive). Moreover, the inhibition in experiment [3] (setting [14]) is 25.9% (inactive) and 5.42% (inactive); in experiment [3] (setting [15]), 4.22% and -3.99%; in experiment [3] (setting [16]) it was -42.5% and -15.9%; in [3] (setting [17]) it was -16% and -4.31%; in experiment [3] (setting [18]), 62.8% and 48.1%; in [3] (setting [19]) it was 89.7% and 78.7%. The inhibition in experiment [4] (BGB combo, at 5 µM) is 98.1% and 98.5%; in [4] (at 0.5 µM), 78.7% (inactive) and 83.5% (active); in [4] (cisplatin combo, at 5 µM) it was 96.5% and 98%; in [4] (setting [20]), 82.7% and 84.4%; in experiment [4] (setting [21]), 71% and 81.1%; in [4] (single agent, at 5 µM), 96.6% and 97.8%. Further, the inhibition was 67.2% (inactive) and 79% (inactive) in [5] (at 0.5 µM); -33.9% and 7.21% in [5] (setting [17]); 83.2% and 73.4% in experiment [5] (setting [22]); 84.4% and 82.5% in experiment [5] (setting [23]); 99% (active) and 98.8% (active) in experiment [6] (at 0.5 µM); 97.9% and 98.3% in experiment [6] (setting [24]). Also, the inhibition in experiment [6] (setting [25]) is 98.2% and 98.3%; in experiment [6] (setting [26]), 99.3% and 98.9%; in experiment [6] (setting [27]) it was 99.6% and 99.7%; in experiment [6] (single agent, at 5 µM), 99.5% and 99.7%; in experiment [7] (at 0.5 µM), 58.1% (inactive) and 64.8% (inactive); in experiment [7] (setting [28]), 81.9% and 74.5%. In addition, the inhibition in experiment [7] (setting [29]) is 44.1% and 55.5%; in [8] (at 0.5 µM), 99.4% (active) and 99.3% (active); in experiment [8] (setting [30]), 99.4%; in [8] (setting [31]), 99.4% and 99.2%; in experiment [9] (at 0.5 µM) it was 69.5% (inactive) and 70% (inactive); in experiment [9] (setting [32]), 63.8% and 64.7%. The inhibition in experiment [9] (setting [33]) is 63.6% and 74.3%; in experiment [9] (setting [34]), 71.5% and 68.7%; in experiment [9] (setting [35]), 80.4% and 83.5%; in experiment [10] (at 0.5 µM), 13.5% (inactive) and 7.41% (inactive); in experiment [10] (setting [36]), 46.9% and 55.3%; in experiment [10] (cisplatin combination, at 5 µM), 28% and 7.98%. In addition, the inhibition is -21.8% and -8.97% in experiment [10] (setting [37]); 42.3% and 44.7% in [10] (single agent, at 5 µM); 36.1% (inactive) and 38.1% (inactive) in experiment [11] (at 0.5 µM); 72.4% and 72.1% in [11] (cisplatin combo, at 5 µM); -15.2% and -13.6% in [11] (setting [38]); 47.7% and 55.8% in experiment [11] (setting [22]). The inhibition in [11] (single agent, at 5 µM) was 59.8% and 73%; in experiment [12] (at 0.5 µM), 81.7% (active) and 82.4% (active); in [12] (setting [20]) it was 95.3% and 93.8%; in experiment [12] (setting [21]) it was 74.8% and 76.7%; in experiment [12] (single agent, at 0.05 µM) it was 4.98% and 48.5%; in [12] (single agent, at 5 µM), 99.8% and 99.9%.
With `Cc1cc2nc3c(=O)[nH]c(=O)nc-3n(CC(O)C(O)C(O)CO)c2cc1C` (stereo unspecified), the survival in experiment [13] is 1.58 (inactive). In addition, in experiment [2], the call was inactive.
Consider `CC1CC2C3CCC4=CC(=O)C=C[C@]4(C)[C@@]3(F)[C@@H](O)C[C@]2(C)[C@@]1(O)C(=O)CO` (stereo partly specified), for which, in experiment [2], the outcome was inactive.
With `Cc1c(-c2cnccn2)ssc1=S`, the inhibition in experiment [3] (setting [14]) is -20.5% (inactive); in experiment [3] (setting [15]), -19.2%; in experiment [3] (setting [16]) it was -19%; in [3] (setting [17]), -17.6%; in experiment [3] (setting [18]) it was -32.1%; in experiment [3] (setting [19]) it was -10.5%. Moreover, the inhibition is -58.5% in [4] (BGB combo, at 5 µM); -42% (inactive) in experiment [4] (at 0.5 µM); -70% in experiment [4] (cisplatin combo, at 5 µM); -31.4% in experiment [4] (setting [20]); -48.3% in experiment [4] (setting [21]); -46.9% in [4] (single agent, at 5 µM). Also, the inhibition in experiment [5] (at 0.5 µM) is -48.5% (inactive); in experiment [5] (setting [17]) it was 12.7%; in experiment [5] (setting [22]), -42.8%; in [5] (setting [23]) it was -46.1%; in experiment [6] (at 0.5 µM) it was -26% (inactive); in [6] (setting [24]), -48%. Further, the inhibition in [6] (setting [25]) is -29.8%; in [6] (setting [26]), -19.3%; in [6] (setting [27]), 6.84%; in [6] (single agent, at 5 µM), -28%; in experiment [7] (at 0.5 µM), -91.2% (inactive); in [7] (setting [28]) it was -80.8%. For the same compound, the inhibition in [7] (setting [29]) was -109%; in experiment [8] (at 0.5 µM) it was -13% (inactive); in experiment [8] (setting [30]), -1.23%; in experiment [8] (setting [31]) it was -23%; in [9] (at 0.5 µM), -20.6% (inactive); in experiment [9] (setting [32]), -19.7%. Further, the inhibition was -36% in experiment [9] (setting [33]); -33% in experiment [9] (setting [34]); -12.1% in experiment [9] (setting [35]); -10.9% (inactive) in experiment [10] (at 0.5 µM); -13.8% in experiment [10] (setting [36]); -45.9% in experiment [10] (cisplatin combination, at 5 µM). In addition, the inhibition is 2.43% in [10] (setting [37]); -13.6% in [10] (single agent, at 5 µM); -21% (inactive) in [11] (at 0.5 µM); -46.1% in experiment [11] (cisplatin combo, at 5 µM); -10.6% in experiment [11] (setting [38]); -54.1% in experiment [11] (setting [22]). The inhibition in experiment [11] (single agent, at 5 µM) was -29.2%; in experiment [12] (at 0.5 µM) it was -60.7% (inactive); in experiment [12] (setting [20]) it was -51%; in experiment [12] (setting [21]) it was -65.5%; in experiment [12] (single agent, at 0.05 µM), -3.94%; in [12] (single agent, at 5 µM) it was -64.9%.
